# Several values for one entry are separate records, joined by “and”; a condition that tells them apart may be missing. Equal entries are not always repeated. Activity calls are given as the source filed them. How the source made its calls: active means hit-call score of the fitted dose curve at least 0.9, where 1 is the maximum; inactive means score below 0.9.
# Test system: not listed separately
# Assay: ATG_M_06_CIS: Attagene CIS-FACTORIAL HepG2 Assay for M06 Transcription Factor (Internal Marker) (AID 2282950)
# Conditions: HepG2 Attagene CIS-FACTORIAL M06 internal marker reporter; actives raise or lower the signal
# Outline: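 Read-out is fluorescence of labelled reporter cDNA fragments resolved by capillary electrophoresis after RT-PCR. Cells: HepG2 carrying transfected cis-promoter reporter units, treated 24 h. Gain or loss of signal fitted relative to DMSO.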
row,Structure (SMILES),outcome
1,CCCCCOC(=O)c1ccccc1C(=O)OCCCCC,inactive
2,Cc1ccc(N=C=O)cc1N=C=O,inactive
3,O=C(O)C1C2CCC(O2)C1C(=O)O (centres undefined),inactive
4,COC(=O)Nc1nc2ccccc2[nH]1,inactive
5,CS(=O)(=O)NC(=O)c1cc(Oc2ccc(C(F)(F)F)cc2Cl)ccc1[N+](=O)[O-],inactive
6,CCNS(=O)(=O)C(F)(F)C(F)(F)C(F)(F)C(F)(F)C(F)(F)C(F)(F)C(F)(F)C(F)(F)F,inactive
7,CCOc1cccc(C2(N3CCN(c4ccccc4)CC3)CCC(C)CC2)c1 (centres undefined),inactive
8,Nc1ccc(Oc2ccc(N)cc2)cc1,inactive
9,OCCCBr,inactive
10,c1ccc(C2CO2)cc1 (centres undefined),inactive
11,[O-][Cl+]O,inactive
12,Oc1ccc2ccc3cccc4ccc1c2c34,inactive
13,c1ccc(N=Nc2ccccc2)cc1,inactive

# Target: Hypoxia-inducible factor 1-alpha (Homo sapiens) (UniProt Q16665)
# Assay: ATG_HIF1a_CIS: Attagene CIS-FACTORIAL HepG2 Assay for human Hypoxia Inducible Factor 1 (HIF1A) (AID 2282951)
# Conditions: HepG2 Attagene cis-factorial HIF1a reporter transcription; actives raise or lower the signal
# Outline: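 Cis-element reporter constructs were transiently transfected into HepG2 cells, which were treated for 24 h; reporter RNA was reverse-transcribed, amplified, labelled and resolved by capillary electrophoresis.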
# Hypoxia-inducible factor 1-alpha (Homo sapiens), sequence (Q16665 whole entry, looked up): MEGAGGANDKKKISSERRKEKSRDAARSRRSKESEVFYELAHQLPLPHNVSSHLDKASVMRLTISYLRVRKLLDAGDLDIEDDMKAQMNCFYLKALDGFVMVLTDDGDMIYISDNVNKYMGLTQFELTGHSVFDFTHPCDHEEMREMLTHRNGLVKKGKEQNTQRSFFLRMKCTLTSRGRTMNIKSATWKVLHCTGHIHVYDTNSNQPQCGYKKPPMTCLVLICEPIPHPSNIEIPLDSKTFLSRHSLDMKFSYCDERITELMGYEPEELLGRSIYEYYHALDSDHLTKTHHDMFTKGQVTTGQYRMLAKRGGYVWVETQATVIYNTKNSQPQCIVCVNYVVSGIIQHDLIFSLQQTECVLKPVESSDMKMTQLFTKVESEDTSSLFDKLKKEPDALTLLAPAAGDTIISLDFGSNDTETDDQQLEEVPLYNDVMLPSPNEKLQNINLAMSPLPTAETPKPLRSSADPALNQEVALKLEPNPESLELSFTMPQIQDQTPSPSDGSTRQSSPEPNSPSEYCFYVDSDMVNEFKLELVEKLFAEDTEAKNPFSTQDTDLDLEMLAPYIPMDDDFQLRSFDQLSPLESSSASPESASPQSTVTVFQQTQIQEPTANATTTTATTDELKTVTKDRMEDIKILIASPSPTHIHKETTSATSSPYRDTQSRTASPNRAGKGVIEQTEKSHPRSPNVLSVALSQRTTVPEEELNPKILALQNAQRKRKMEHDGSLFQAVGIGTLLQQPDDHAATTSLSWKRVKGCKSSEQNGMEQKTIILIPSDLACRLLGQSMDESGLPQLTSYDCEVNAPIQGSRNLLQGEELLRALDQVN
Structure (SMILES),AC50,outcome
O=[N+]([O-])C(Br)(CO)CO,25 µM (active),–
CCCCCOC(=O)c1ccccc1C(=O)OCCCCC,–,inactive
Cc1ccc(N=C=O)cc1N=C=O,–,inactive
CCCSC(=O)N(CCC)CCC,–,inactive
Oc1ccccc1Cl,–,inactive
CC(C)(C)C(O)(CCc1ccc(Cl)cc1)Cn1cncn1 (centres undefined),–,inactive
COC(=O)Nc1nc2ccccc2[nH]1,–,inactive
ClC1=C(Cl)C2(Cl)C3C(Cl)C=CC3C1(Cl)C2(Cl)Cl (centres undefined),–,inactive
N#CC(Br)Br,–,inactive
ClCCOCCCl,–,inactive
ClC1=C(Cl)[C@]2(Cl)[C@H]3[C@H]([C@@H]4C=C[C@H]3C4)[C@@]1(Cl)C2(Cl)Cl,–,inactive
C1=Cc2cccc3cccc1c23,–,inactive
CS(=O)(=O)NC(=O)c1cc(Oc2ccc(C(F)(F)F)cc2Cl)ccc1[N+](=O)[O-],–,inactive
CCNS(=O)(=O)C(F)(F)C(F)(F)C(F)(F)C(F)(F)C(F)(F)C(F)(F)C(F)(F)C(F)(F)F,–,inactive
CCN(CC)CCO,–,inactive
CCOc1cccc(C2(N3CCN(c4ccccc4)CC3)CCC(C)CC2)c1 (centres undefined),–,inactive
Nc1ccc(Oc2ccc(N)cc2)cc1,–,inactive
CCCCOC(=O)c1ccccc1C(=O)OCc1ccccc1,–,inactive
OCCCBr,–,inactive
CCN(CC)N=O,–,inactive
c1ccc(C2CO2)cc1 (centres undefined),–,inactive
[O-][Cl+]O,–,inactive
Oc1ccc2ccc3cccc4ccc1c2c34,0.00117 µM (active),–
Cc1cccc(N)c1N,2.66 µM (active),–
CC(C)N(Cc1ccccc1)C(=O)C(C)(C)C,–,inactive
Cc1cc(N=Nc2ccccc2C)ccc1N,24.7 µM (active),–
c1ccc(N=Nc2ccccc2)cc1,–,inactive

# Target: Hepatocyte nuclear factor 6 (Homo sapiens) (UniProt Q9UBC0)
# Assay: ATG_HNF6_CIS: Attagene CIS-FACTORIAL HepG2 Assay for human Hepatocyte Nuclear Factor 6 (HNF6) (AID 2282952)
# Conditions: HepG2 Attagene cis-factorial HNF6 reporter transcription; actives raise or lower the signal
# Outline: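 Endogenous transcription factor activity in human HepG2 liver cells was captured through cis-regulated reporter constructs. After 24 h treatment, reporter mRNA was measured by RT-PCR with capillary electrophoresis, and activity was fitted in both directions relative to DMSO.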
# Hepatocyte nuclear factor 6 (Homo sapiens), sequence (Q9UBC0 whole entry, looked up): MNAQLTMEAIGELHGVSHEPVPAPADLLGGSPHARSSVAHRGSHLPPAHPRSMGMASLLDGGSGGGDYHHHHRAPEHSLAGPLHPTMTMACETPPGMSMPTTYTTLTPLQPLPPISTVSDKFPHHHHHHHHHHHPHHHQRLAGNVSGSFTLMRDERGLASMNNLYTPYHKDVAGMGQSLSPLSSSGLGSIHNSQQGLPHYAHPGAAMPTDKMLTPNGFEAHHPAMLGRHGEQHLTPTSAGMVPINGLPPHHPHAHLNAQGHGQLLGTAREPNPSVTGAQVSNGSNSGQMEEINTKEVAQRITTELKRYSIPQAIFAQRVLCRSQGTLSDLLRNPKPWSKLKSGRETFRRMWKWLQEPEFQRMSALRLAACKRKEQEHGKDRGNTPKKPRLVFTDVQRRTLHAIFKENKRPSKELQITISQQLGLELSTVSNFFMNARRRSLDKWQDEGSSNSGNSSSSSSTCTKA
row,Structure (SMILES),outcome
1,O=[N+]([O-])C(Br)(CO)CO,inactive
2,CCCCCOC(=O)c1ccccc1C(=O)OCCCCC,inactive
3,Cc1ccc(N=C=O)cc1N=C=O,inactive
4,CCCSC(=O)N(CCC)CCC,inactive
5,O=C(O)C1C2CCC(O2)C1C(=O)O (centres undefined),inactive
6,Oc1ccccc1Cl,inactive
7,CC(C)(C)C(O)(CCc1ccc(Cl)cc1)Cn1cncn1 (centres undefined),inactive
8,COC(=O)Nc1nc2ccccc2[nH]1,inactive
9,ClC1=C(Cl)C2(Cl)C3C(Cl)C=CC3C1(Cl)C2(Cl)Cl (centres undefined),inactive
10,N#CC(Br)Br,inactive
11,ClCCOCCCl,inactive
12,ClC1=C(Cl)[C@]2(Cl)[C@H]3[C@H]([C@@H]4C=C[C@H]3C4)[C@@]1(Cl)C2(Cl)Cl,inactive
13,C1=Cc2cccc3cccc1c23,inactive
14,CS(=O)(=O)NC(=O)c1cc(Oc2ccc(C(F)(F)F)cc2Cl)ccc1[N+](=O)[O-],inactive
15,CCNS(=O)(=O)C(F)(F)C(F)(F)C(F)(F)C(F)(F)C(F)(F)C(F)(F)C(F)(F)C(F)(F)F,inactive
16,CCN(CC)CCO,inactive
17,CCOc1cccc(C2(N3CCN(c4ccccc4)CC3)CCC(C)CC2)c1 (centres undefined),inactive
18,Nc1ccc(Oc2ccc(N)cc2)cc1,inactive
19,CCCCOC(=O)c1ccccc1C(=O)OCc1ccccc1,inactive
20,OCCCBr,inactive
21,CCN(CC)N=O,inactive
22,c1ccc(C2CO2)cc1 (centres undefined),inactive
23,[O-][Cl+]O,inactive
24,Oc1ccc2ccc3cccc4ccc1c2c34,inactive
25,Cc1cccc(N)c1N,inactive
26,CC(C)N(Cc1ccccc1)C(=O)C(C)(C)C,inactive
27,Cc1cc(N=Nc2ccccc2C)ccc1N,inactive
28,c1ccc(N=Nc2ccccc2)cc1,inactive

# Target: Heat shock factor protein 1 (Homo sapiens) (UniProt Q00613)
# Assay: ATG_HSE_CIS: Attagene CIS-FACTORIAL HepG2 Assay for human Heat Shock Transcription Factor 1 (HSE) (AID 2282953)
# Conditions: HepG2 HSE cis-reporter, Attagene RNA transcription; actives raise or lower the signal
# Outline: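 HepG2, transient MRTU transfection, cis-promoter reporters (endogenous TF activity). 24 h compound. RNA → oligo(dT) RT → PCR → 6-FAM primer extension → HpaI cut → CE. Bidirectional fit vs DMSO.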
# Heat shock factor protein 1 (Homo sapiens), sequence (Q00613 whole entry, looked up): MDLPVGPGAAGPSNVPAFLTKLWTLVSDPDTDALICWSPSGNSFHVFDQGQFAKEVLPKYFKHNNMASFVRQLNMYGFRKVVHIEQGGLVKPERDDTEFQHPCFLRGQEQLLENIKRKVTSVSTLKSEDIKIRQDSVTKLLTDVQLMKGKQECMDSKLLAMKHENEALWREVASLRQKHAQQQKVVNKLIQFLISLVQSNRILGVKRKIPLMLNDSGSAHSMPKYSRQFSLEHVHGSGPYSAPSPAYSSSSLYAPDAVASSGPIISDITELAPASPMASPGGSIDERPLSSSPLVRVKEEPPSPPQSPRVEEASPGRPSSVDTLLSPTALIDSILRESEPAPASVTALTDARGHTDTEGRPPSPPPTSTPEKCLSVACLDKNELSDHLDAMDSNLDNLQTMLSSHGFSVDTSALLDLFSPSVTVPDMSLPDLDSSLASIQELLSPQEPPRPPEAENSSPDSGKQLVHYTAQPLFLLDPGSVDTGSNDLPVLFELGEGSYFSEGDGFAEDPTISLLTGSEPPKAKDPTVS
Structure (SMILES),AC50,outcome
O=[N+]([O-])C(Br)(CO)CO,158 µM (active),–
CCCCCOC(=O)c1ccccc1C(=O)OCCCCC,–,inactive
CCCSC(=O)N(CCC)CCC,–,inactive
O=C(O)C1C2CCC(O2)C1C(=O)O (centres undefined),–,inactive
Oc1ccccc1Cl,–,inactive
CC(C)(C)C(O)(CCc1ccc(Cl)cc1)Cn1cncn1 (centres undefined),–,inactive
COC(=O)Nc1nc2ccccc2[nH]1,–,inactive
ClC1=C(Cl)C2(Cl)C3C(Cl)C=CC3C1(Cl)C2(Cl)Cl (centres undefined),–,inactive
N#CC(Br)Br,–,inactive
ClCCOCCCl,–,inactive
ClC1=C(Cl)[C@]2(Cl)[C@H]3[C@H]([C@@H]4C=C[C@H]3C4)[C@@]1(Cl)C2(Cl)Cl,–,inactive
C1=Cc2cccc3cccc1c23,–,inactive
CS(=O)(=O)NC(=O)c1cc(Oc2ccc(C(F)(F)F)cc2Cl)ccc1[N+](=O)[O-],–,inactive
CCNS(=O)(=O)C(F)(F)C(F)(F)C(F)(F)C(F)(F)C(F)(F)C(F)(F)C(F)(F)C(F)(F)F,130 µM (active) and 218 µM (active) and 80.8 µM (active),–
CCN(CC)CCO,–,inactive
Nc1ccc(Oc2ccc(N)cc2)cc1,–,inactive
CCCCOC(=O)c1ccccc1C(=O)OCc1ccccc1,–,inactive
OCCCBr,–,inactive
CCN(CC)N=O,–,inactive
c1ccc(C2CO2)cc1 (centres undefined),–,inactive
[O-][Cl+]O,–,inactive
Oc1ccc2ccc3cccc4ccc1c2c34,–,inactive
Cc1cccc(N)c1N,–,inactive
CC(C)N(Cc1ccccc1)C(=O)C(C)(C)C,–,inactive
Cc1cc(N=Nc2ccccc2C)ccc1N,53.8 µM (active),–
c1ccc(N=Nc2ccccc2)cc1,–,inactive

# Reference: PubChem BioAssay (EPA / NIEHS)
